High-throughput results (PubChem)
Most compounds without a hit are left out; they make up all but 3.5% or so of the library.
TEAD-YAP inh – TEAD-YAP interaction inhibition, primary screen, TEAD-YAP interaction inhibitor project, luminescence, HEK-TIYL cells; TEAD-Gal4/YAP UAS-luciferase luminescence; actives 1.4% (n = 640,000); inhibition, % at 9.12 µM; in the data active = inhibition above about 32%;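 note: 0% = median of test compound wells and 100% = reference inhibitor wells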
FBW7 activator – FBW7 E3 ligase activators, primary screen, biochemical, AlphaScreen, human | F-box/WD repeat-containing protein 7 (Homo sapiens), Q969H0 | AID 1259310, 2017 | AlphaScreen FBW7–phospho-cyclin E peptide binding, activator screen | actives 0.13% (n = 650,000) | normalized activity (activation), % at 26.1 µM; in the data active = normalized activity above about 1.9%;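 note: purified mutant Fbw7 with reduced substrate affinity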
MITF primary – MITF inhibitors, primary screen, biochemical, AlphaScreen, human. Microphthalmia-associated transcription factor (Homo sapiens), O75030. AlphaScreen MITF homodimerization, bead proximity signal. inhibition, % at 2.6 µM. actives 0.91% (n = 650,000). AID 1259374, 2018; in the data active = inhibition above about 50%;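 note: 0% = vehicle wells with protein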
GPR151 activ – activators of human GPR151, primary screen, cell-based, PathHunter beta-arrestin, luminescence; G-protein coupled receptor 151 (Homo sapiens), Q8TDV0; PathHunter beta-arrestin GPR151 cells; activation, % at 11.2 µM; actives 1% (n = 650,000); AID 1508602, 2020; in the data active = activation above about 4.9%;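 note: 0% = median of compound wells and 100% = cells with positive control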
Target sequence (Q8TDV0 whole entry, looked up): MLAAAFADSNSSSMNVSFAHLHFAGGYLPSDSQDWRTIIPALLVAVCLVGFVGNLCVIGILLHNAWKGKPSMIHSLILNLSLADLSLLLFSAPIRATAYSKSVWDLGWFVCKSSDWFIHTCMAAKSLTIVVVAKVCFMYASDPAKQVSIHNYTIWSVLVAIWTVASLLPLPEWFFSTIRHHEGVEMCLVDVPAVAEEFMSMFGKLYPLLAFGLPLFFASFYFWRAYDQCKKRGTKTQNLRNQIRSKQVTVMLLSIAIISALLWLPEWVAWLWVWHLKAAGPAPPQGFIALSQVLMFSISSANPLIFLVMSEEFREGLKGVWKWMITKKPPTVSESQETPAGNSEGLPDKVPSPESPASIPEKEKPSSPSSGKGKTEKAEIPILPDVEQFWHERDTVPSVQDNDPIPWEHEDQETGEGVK
GPR151 conf act – GPR151 activators, triplicate retest, confirmation, cell-based, PathHunter beta-arrestin, luminescence. shares compounds with GPR151 activ. GPR151 PathHunter beta-arrestin cells, 90 min; % of EA-reagent control over plate median. activation, % at 11.2 µM. 6,700 tested, under 10 active;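 active = mean percent activation across replicates above the confirmation screen cutoff of 4.91%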
GPR119 counter – GPR119 activators in beta-arrestin cells, counter-screen for GPR151 activator project, cell-based, PathHunter beta-arrestin, luminescence, triplicate; activation, % at 11.2 µM; actives 0.3% (n = 6,700); shares compounds with GPR151 activ; 90 min; 0 = compound-well median, 100 = enzyme-acceptor control;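 active = mean percent activation in the counterscreen above 29.09%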;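 note: counterscreen on off-target GPR119 to flag nonselective hits from the GPR151 activator screen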
An asterisk follows results filed as active; / = no result shown; ! = not confirmed by another sample.

SMILES	TEAD-YAP inh	FBW7 activator	MITF primary	GPR151 activ	GPR151 conf act	GPR119 counter
COc1cc(/C=C2\SC(c3ccccc3)=NC2=O)cc(Br)c1O	2	0	2	0	/	/
C=CCc1ccccc1OCCOc1ccc(/C=C2/C(=N)N3N=C(CC(C)C)SC3=NC2=O)cc1OC	6	0	19	0	/	/
Cc1nc2ccccc2c(=O)n1-c1cccc(NS(=O)(=O)c2cccc(Cl)c2)c1	-1	0	-6	0	/	/
COCCN(Cc1cc2cc3c(cc2nc1Cl)OCO3)C(=O)N(C)C	2	0	6	1	/	/
CC(=O)C1=C(O)C(=O)N(CCCN2CCOCC2)C1c1ccccc1Cl (centres undefined)	6	0	9	-2	/	/
CC(=O)c1cc(-c2ccccc2)c(-c2ccccc2)s1	5	0	-7	0	/	/
Nc1ccn([C@@H]2O[C@H](CO)[C@@H](O)C2O)c(=O)n1 (some centres undefined)	-30	0	-15	-2	/	/
O=C(NCc1cccc(C(F)(F)F)c1)c1cncc(-c2csc3ccccc23)c1	9	0	2	0	/	/
Cn1c(=O)c2cc(C(=O)NC3CC3)sc2c2ccccc21	-11	0	0	-1	/	/
COc1ccc(CCNC(=O)c2cccc(-n3c(=S)[nH]c4cc(Cl)ccc4c3=O)c2)cc1OC	5	0	13	5.8*	0	4
Cc1ccc(NC(=O)c2ccccc2C(=O)O)cc1I	-1	0	3	4	/	/
CCOc1ccc(S(=O)(=O)Nc2ccc3oc(C)c(C(=O)OC)c3c2)cc1	63*	0	19	8.9*	0	16
CN(CC(=O)Nc1ccccc1F)S(=O)(=O)c1cccc2cnccc12	37*	0	6	5.4*	0	-6
O=C1NN(c2ccc(F)cc2)C(=O)/C1=C\c1cccc(Cl)c1Cl	-4	0	-13	5.4*	2	3
O=C(CN(C(=O)CCC(=O)Nc1nccs1)c1cccc(F)c1)NCC1CCCO1 (centres undefined)	-5	1	11	9.2*	1	0
COc1ccc(C(=O)N2CCC(N3CCC(C)CC3)CC2)cc1	7	0	28	6.5*	1	-1
COc1ccc(OC)c(Cc2nnc(CCC(=O)NCCc3nc(C)c(C)s3)o2)c1	-9	0	11	-1	/	/
CS(=O)(=O)CCC(C(=O)Nc1cccc2ncccc12)N1C(=O)c2ccccc2C1=O (centres undefined)	2	0	5	0	/	/
COc1cccc(NC(=O)c2cc([N+](=O)[O-])ccc2Cl)c1	19	0	-23	0	/	/
O=C(CN1CCN(Cc2ccccc2)CC1)Nc1ccccc1	-5	1	1	3	/	/
c1ccc(CN2CCC(N3CCN(C4CCN(Cc5ccccc5)CC4)CC3)CC2)cc1	16	0	21	0	/	/
CCOC(=O)c1ccc2c(=O)n(Cc3ccccc3)c(SCc3cccc([N+](=O)[O-])c3)nc2c1	-11	0	-2	0	/	/
COCCC(=O)Nc1ccc2c(c1)CN(S(=O)(=O)N1CCCC1)CC2	1	0	3	7.5*	0	0
Cc1nn(C)c(C)c1-c1nc2c(NCc3cccnc3)ncnc2n1C(C)C	-4	1	12	7.1*	-1	-13
CCOC(=O)c1ccc(Nc2ncnc3c2cnn3Cc2ccccc2)cc1	2	0	25	6.2*	-1	-14
SMILES	TEAD-YAP inh	FBW7 activator	MITF primary	GPR151 activ	GPR151 conf act	GPR119 counter
CC(C)(C)NC(=O)Cn1nc(C(=O)O)c2ccccc2c1=O	-7	0	-7	5.9*	-1	-12
CC(C)(C)CC(=O)NCCCS(=O)(=O)N1CCN(c2ccc(F)cc2)CC1	13	0	10	6.6*	1	1
CCCCC[C@H](O)/C=C/[C@H]1C(=O)C[C@H](O)[C@@H]1CCCCCCC(=O)O	/	/	18	9.7*	0	10
Cc1ccc(-n2c3c(cc(C(=O)Nc4ccc(F)cc4)c2=O)C(=O)CCC3)cc1	0	0	12	5.5*	0	-3
COc1c(C)cc(C(=O)C2CCCN(S(=O)(=O)c3c(C)nn(C)c3Cl)C2)cc1C (centres undefined)	0	0	-2	8.7*	0	-3
Nc1c(C=O)sc2nc3c(cc12)CCCC3	-8	1	9	-1	/	/
O=C(NC1CCN(Cc2ccccc2)CC1)c1csc(NCc2cccnc2)n1	10	0	4	5.0*	1	-6
COc1ccc(O[C@H]2C=C[C@@H](c3ccccc3)O[C@@H]2CO/N=C2/[C@H]3CCn4c(=O)n(-c5ccccc5)c(=O)n4[C@H]3[C@H](O)[C@@H]3O[C@H]23)cc1	/	0	1	6.7*	0	-1
O=S(=O)(c1ccc(Cl)cc1)N(CCCN1CCOCC1)Cc1cccs1	-16	0	48	5.8*	0	6
CC1(C)CC2CC(C)(CN2C(=O)COC(=O)/C(C#N)=C/c2ccc3c(c2)OCO3)C1 (centres undefined)	2	0	2	6.1*	-1	-13
Cc1ccc(-c2nn(CC(=O)NCc3ccccc3)c(=O)c3ccccc23)cc1	-1	0	24	5.1*	0	15
CCOC(=O)CSc1nc2c(c(=O)n1Cc1ccccc1)C1(CCCC1)Cc1ccccc1-2	-4	1	21	7.5*	0	12
Cc1cc(NCc2ccccc2)n2ncnc2n1	3	0	12	1	/	/
COc1ccc(-n2c(=S)[nH]c3cc(C(=O)NCCc4ccc(Cl)cc4)ccc3c2=O)cc1OC	-6	0	-14	0	/	/
Cc1ccc(S(=O)(=O)NC(=O)NNC(=O)C2C3C=CC(C3)C2C(=O)O)cc1 (centres undefined)	-11	0	10	0	/	/
O=C(NCCCN1CCCC1=O)c1cccc(-c2ccc(C(=O)NC3CC3)cc2)c1	-8	0	14	6.1*	1	-1
COc1cc(C)c2c(c1)O/C(=C\c1ccc(OC)c(OC)c1OC)C2=O	-11	0	14	7.5*	1	-6
CCOC(=O)C1=C(C)Nc2nnnn2C1c1cccc(O)c1 (centres undefined)	1	0	-1	13*	-1	2
